Where “and” joins values, the source holds several entries; their conditions need not be identical. Identical values can stand only once. The campaign covered roughly 5,500 compounds. About 2,000 (36%) were called active. Inconclusive results (about 18%) are left out. No stated cut-off is given here; in the data, active means normalized growth mostly below about 0.91 (no sharp cut-off); inconclusive means no clear call, values can overlap the other calls; inactive means mostly above about 0.92. The list shows a part of the results.
Assay: chemical genetic growth profiling, strain panel (AID 1159580);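 further: tested at 20 µM; growth read once vehicle control cultures reached saturation at 30 °C; 1 = growth at the plate median or of vehicle wells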
Conditions: S. cerevisiae deletion strains, growth OD

Measured: normalized growth

CC(=O)OCC(=O)[C@H]1CCC2C3CCC4=CC(=O)CC[C@]4(C)C3CC[C@@]21C (stereo partly drawn)
inactive: locus YAL021C, strain ccr4, stronger effect = lower value 0.94 | locus YAL026C, strain drs2, stronger effect = lower value 0.978 | locus YAL030W, strain snc1, stronger effect = lower value 0.979 | locus YBL061C, strain skt5, stronger effect = lower value 0.967 | locus YBR009C, strain hhf1, stronger effect = lower value 0.986 | locus YBR021W, strain FUR4, stronger effect = lower value 0.898 | locus YBR023C, strain chs3, stronger effect = lower value 0.94 | locus YBR171W, strain sec66, stronger effect = lower value 0.927 | locus YBR229C, strain ROT2, stronger effect = lower value 0.969 | locus YBR231C, strain swc5, stronger effect = lower value 1 | locus YBR279W, strain paf1, stronger effect = lower value 0.976 | locus YCL011C, strain gbp2, stronger effect = lower value 0.969 | locus YCL016C, strain dcc1, stronger effect = lower value 0.961 | locus YCL029C, strain bik1, stronger effect = lower value 0.957 | locus YCL061C, strain MRC1, stronger effect = lower value 0.984 | locus YCL069W, strain vba3, stronger effect = lower value 0.98 | locus YCR088W, strain abp1, stronger effect = lower value 0.972 | locus YDL005C, strain med2, stronger effect = lower value 0.964 | locus YDL035C, strain GPR1, stronger effect = lower value 0.86 | locus YDL040C, strain nat1, stronger effect = lower value 0.973 | locus YDL101C, strain DUN1, stronger effect = lower value 0.961 | locus YDL185W, strain tfp1, stronger effect = lower value 0.949 | locus YDL192W, strain arf1, stronger effect = lower value 0.935 | locus YDR001C, strain nth1, stronger effect = lower value 0.972 | locus YDR069C, strain doa4, stronger effect = lower value 0.967 | locus YDR101C, strain arx1, stronger effect = lower value 0.954 | locus YDR137W, strain rgp1, stronger effect = lower value 1.11 | locus YDR159W, strain sac3, stronger effect = lower value 0.885 | locus YDR195W, strain ref2 1.07 | locus YDR297W, strain sur2, stronger effect = lower value 0.975 | locus YDR318W, strain mcm21, stronger effect = lower value 0.929 | locus YDR334W, strain swr1, stronger effect = lower value 0.971 | locus YDR335W, strain msn5, stronger effect = lower value 0.988 | locus YDR388W, stronger effect = lower value 0.94 | locus YEL003W, strain gim4, stronger effect = lower value 0.994 | locus YEL037C, strain rad23, stronger effect = lower value 0.977 | locus YEL061C, strain CIN8 (second series), stronger effect = lower value 0.977 | locus YEL061C, strain CIN8, stronger effect = lower value 0.944 | locus YER015W, strain faa2, stronger effect = lower value 0.969 | locus YER016W, strain bim1, stronger effect = lower value 0.962 | locus YER110C, stronger effect = lower value 0.943 | locus YER111C, strain swi4, stronger effect = lower value 0.971 | locus YFR010W, strain ubp6, stronger effect = lower value 0.994 | locus YGL078C, strain dbp3, stronger effect = lower value 0.961 | locus YGL086W, strain mad1, stronger effect = lower value 0.934 | locus YGL167C, strain pmr1, stronger effect = lower value 0.951 | locus YGL173C, strain kem1, stronger effect = lower value 0.948 | locus YGL227W, strain vid30, stronger effect = lower value 0.992 | locus YGL240W, strain doc1, stronger effect = lower value 0.95 | locus YGL248W, strain PDE1, stronger effect = lower value 0.927 | locus YGL253W, strain hxk2, stronger effect = lower value 0.919 | locus YHR013C, strain ard1, stronger effect = lower value 0.997 | locus YHR027C, strain rpn1, stronger effect = lower value 0.996 | locus YHR030C, strain SLT2, stronger effect = lower value 0.944 and 1.02 | locus YHR079C, strain IRE1 (second series), stronger effect = lower value 0.956 | locus YHR079C, strain IRE1, stronger effect = lower value 1.02 | locus YHR094C, strain hxt1, stronger effect = lower value 0.956 | locus YHR129C, strain ARP1, stronger effect = lower value 0.944 | locus YHR142W, strain chs7, stronger effect = lower value 0.944 | locus YHR200W, strain rpn10, stronger effect = lower value 0.924 | locus YIL073C, strain SPO22, stronger effect = lower value 0.828 | locus YIL125W, strain kgd1, stronger effect = lower value 0.955 | locus YJL092W, strain hpr5, stronger effect = lower value 0.976 | locus YJL095W, strain BCK1 (second series), stronger effect = lower value 0.965 | locus YJL115W, strain asf1, stronger effect = lower value 0.984 | locus YJL129C, strain trk1, stronger effect = lower value 0.931 | locus YJL134W, strain LCB3, stronger effect = lower value 0.976 | locus YJL154C, strain vps35, stronger effect = lower value 0.98 | locus YJL164C, strain tpk1, stronger effect = lower value 0.978 | locus YJL166W, strain qcr8, stronger effect = lower value 0.989 | locus YJL168C, strain set2, stronger effect = lower value 0.96 | locus YJL187C, strain SWE1 (second series), stronger effect = lower value 0.935 | locus YJR066W, strain TOR1, stronger effect = lower value 0.956 | locus YKL009W, strain mrt4, stronger effect = lower value 0.909 | locus YKL068W, stronger effect = lower value 0.956 | locus YKL085W, strain MDH1 (second series), stronger effect = lower value 0.934 | locus YKL085W, strain MDH1, stronger effect = lower value 0.934 | locus YKL160W, strain elf1, stronger effect = lower value 0.964 | locus YKR026C, strain gcn3, stronger effect = lower value 0.977 | locus YKR091W, strain srl3, stronger effect = lower value 0.98 | locus YLL001W, strain dnm1, stronger effect = lower value 0.985 | locus YLL026W, stronger effect = lower value 0.992 | locus YLL041C, strain sdh2, stronger effect = lower value 0.986 | locus YLR027C, strain aat2, stronger effect = lower value 0.97 | locus YLR039C, strain RIC1, stronger effect = lower value 0.772 | locus YLR058C, strain SHM2, stronger effect = lower value 0.942 | locus YLR102C, strain apc9, stronger effect = lower value 0.956 | locus YLR113W, strain HOG1, stronger effect = lower value 0.951 | locus YLR221C, strain rsa3, stronger effect = lower value 0.972 | locus YLR258W, strain gsy2, stronger effect = lower value 0.958 | locus YLR262C, strain YPT6 (second series), stronger effect = lower value 1.04 | locus YLR262C, strain YPT6, stronger effect = lower value 0.754 | locus YLR268W, strain sec22, stronger effect = lower value 0.919 | locus YLR320W, strain mms22, stronger effect = lower value 0.881 | locus YLR342W, strain FKS1, stronger effect = lower value 0.926 | locus YLR357W, strain rsc2, stronger effect = lower value 1.02 | locus YLR370C, strain arc18, stronger effect = lower value 0.958 | locus YLR371W, strain rom2, stronger effect = lower value 0.966 | locus YLR384C, strain iki3, stronger effect = lower value 0.987 | locus YML016C, strain PPZ1, stronger effect = lower value 0.962 | locus YML120C, strain ndi1, stronger effect = lower value 0.979 | locus YML124C, strain tub3, stronger effect = lower value 0.938 | locus YMR058W, strain fet3, stronger effect = lower value 0.959 | locus YMR078C, strain ctf18, stronger effect = lower value 0.923 | locus YMR125W, strain sto1, stronger effect = lower value 0.986 | locus YMR129W, stronger effect = lower value 0.985 | locus YMR205C, strain PFK2, stronger effect = lower value 0.909 | locus YMR223W, strain ubp8, stronger effect = lower value 0.905 | locus YMR231W, strain pep5, stronger effect = lower value 0.988 | locus YMR307W, strain GAS1, stronger effect = lower value 0.744 | locus YNL067W, strain RPL9B, stronger effect = lower value 0.965 | locus YNL071W, strain lat1, stronger effect = lower value 0.923 | locus YNL153C, strain GIM3, stronger effect = lower value 0.962 | locus YNL183C, strain NPR1, stronger effect = lower value 0.961 | locus YNL209W, strain ssb2, stronger effect = lower value 0.979 | locus YNL233W, strain BNI4, stronger effect = lower value 0.871 | locus YNL248C, strain rpa49, stronger effect = lower value 0.945 | locus YNL250W, strain rad50, stronger effect = lower value 0.978 | locus YNL271C, strain bni1, stronger effect = lower value 0.938 | locus YNL322C, strain KRE1 (second series), stronger effect = lower value 0.951 | locus YNR049C, strain mso1, stronger effect = lower value 0.989 | locus YNR052C, strain pop2, stronger effect = lower value 0.986 | locus YOL012C, strain htz1 1.17 | locus YOR001W, strain rrp6, stronger effect = lower value 0.999 | locus YOR061W, strain CKA2, stronger effect = lower value 0.943 | locus YOR069W, strain VPS5, stronger effect = lower value 0.983 | locus YOR070C, strain gyp1, stronger effect = lower value 0.974 | locus YOR080W, strain dia2, stronger effect = lower value 0.987 | locus YOR083W, strain WHI5, stronger effect = lower value 0.9 | locus YOR106W, strain vam3, stronger effect = lower value 0.941 | locus YOR136W, strain idh2, stronger effect = lower value 0.965 | locus YOR231W, strain MKK1, stronger effect = lower value 0.983 | locus YOR265W, strain rbl2, stronger effect = lower value 0.98 | locus YOR290C, strain snf2, stronger effect = lower value 0.961 | locus YOR316C, strain cot1, stronger effect = lower value 0.947 | locus YPL051W, strain arl3, stronger effect = lower value 0.968 | locus YPL055C, strain LGE1, stronger effect = lower value 0.861 | locus YPL078C, strain atp4, stronger effect = lower value 0.903 | locus YPL106C, strain sse1, stronger effect = lower value 1.04 | locus YPL240C, strain hsp82, stronger effect = lower value 0.982 | locus YPL241C, strain CIN2, stronger effect = lower value 0.963 | locus YPL256C, strain CLN2, stronger effect = lower value 1.01 | locus YPR119W, strain clb2, stronger effect = lower value 0.948 | locus YPR141C, strain kar3, stronger effect = lower value 0.954 | locus YPR163C, strain tif3, stronger effect = lower value 0.916 | strain wtn01, stronger effect = lower value 0.949
active: locus YAL013W, strain DEP1, stronger effect = lower value 0.886 | locus YDL074C, strain BRE1, stronger effect = lower value 0.777 | locus YDL134C, strain PPH21, stronger effect = lower value 0.826 | locus YDR162C, strain NBP2, stronger effect = lower value 0.78 | locus YDR392W, strain spt3, stronger effect = lower value 0.56 | locus YDR502C, strain sam2, stronger effect = lower value 0.899 | locus YER155C, strain BEM2 (second series), stronger effect = lower value 0.835 | locus YER155C, strain BEM2, stronger effect = lower value 0.92 | locus YER167W, strain BCK2, stronger effect = lower value 0.829 | locus YGR135W, strain pre9, stronger effect = lower value 0.84 | locus YGR252W, strain gcn5, stronger effect = lower value 0.72 | locus YIL066C, strain RNR3, stronger effect = lower value 0.809 | locus YIR030C, strain dcg1, stronger effect = lower value 0.927 | locus YJR043C, strain POL32, stronger effect = lower value 0.797 | locus YKR001C, strain vps1, stronger effect = lower value 0.777 | locus YLR330W, strain CHS5, stronger effect = lower value 0.864 | locus YLR342W, strain FKS1 (second series), stronger effect = lower value 0.726 | locus YLR418C, strain cdc73, stronger effect = lower value 0.691 | locus YML032C, strain rad52, stronger effect = lower value 0.896 | locus YNL298W, strain CLA4, stronger effect = lower value 0.893 | locus YNL307C, strain MCK1, stronger effect = lower value 0.596 | locus YOL147C, strain pex11, stronger effect = lower value 0.93 | locus YOR144C, strain elg1, stronger effect = lower value 0.929 | locus YOR184W, strain ser1, stronger effect = lower value 0.759 | locus YOR270C, strain vph1, stronger effect = lower value 0.734 | locus YPR167C, strain met16, stronger effect = lower value 0.921
0.752 (active) and 0.988 (inactive): locus YJL095W, strain BCK1, stronger effect = lower value
